For 8 molecules, growth results are on record in PubChem BioAssay (NCI).

SMILES strings stand for the structures. This is part of a sample that, as a whole, favours compounds with a hit. Of some 83,000 tested, about 20% had one in any assay.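 Step 1: grow cells in 96-well plates. Step 2: add test compound at a single concentration. Step 3: incubate 48 h. Step 4: record percent growth.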 A number with no mark means an inactive call. The source made the active and inactive calls. How the source made its calls: active means growth percent below 10; inactive means the rest.

Some test systems named below: SR leukemia; RPMI-8226 leukemia; OVCAR-8 ovarian; OVCAR-5 ovarian; OVCAR-4 ovarian; SK-OV-3 ovarian; IGROV1 ovarian; OVCAR-3 ovarian; HS 578T breast; NCI/ADR-RES ovarian; T-47D breast; BT-549 breast; MDA-MB-435 melanoma; SW-620 colon; MCF7 breast; HCT-116 colon; HCC-2998 colon; KM12 colon.
Holding throughout (experiment): NCI-60 one-dose screen, 48 h (100 = growth as untreated, 0 = no growth, -100 = all killed)
Conditions in all cases: 10 µM unless noted

As for `N#Cc1cnc2cc(OC[C@@H](O)CO)c(NC(=O)C3CCCC3)cc2c1Nc1ccc(OCc2cccc(F)c2)c(Cl)c1`, the growth in the test on SR leukemia was 13.4%; in the test on RPMI-8226 leukemia, -13.5% (active); in the test with OVCAR-8 ovarian, -13.6% (active); in the test on OVCAR-5 ovarian, 86.1%; with OVCAR-4 ovarian, -74.8% (active); in the test with SK-OV-3 ovarian, 27%. For the same molecule, the growth in the test on IGROV1 ovarian was 4.22% (active); in the test with OVCAR-3 ovarian, -82% (active); in the test with HS 578T breast, -32.2% (active); in the test on NCI/ADR-RES ovarian, 63.3%; with T-47D breast it was -15.1% (active); with BT-549 breast, -72.8% (active). Also, the growth in the test with MDA-MB-435 melanoma was 20.3%; with SW-620 colon, 15.8%; in the test on MCF7 breast it was -68.1% (active); with HCT-116 colon, -32.2% (active); in the test on HCC-2998 colon, -65.2% (active); in the test on KM12 colon, 45%.

For the molecule `CCCNc1nc(N(C)O)nc(N(C)O)n1`, the growth is 32.1% in the test with SR leukemia; 38.1% in the test on RPMI-8226 leukemia; 26.5% with OVCAR-8 ovarian; 64% in the test with OVCAR-5 ovarian; 19.2% in the test on OVCAR-4 ovarian; 45.2% in the test on SK-OV-3 ovarian. The growth is 36.9% in the test on IGROV1 ovarian; -10.6% (active) with OVCAR-3 ovarian; 71% in the test with HS 578T breast; 16.9% with NCI/ADR-RES ovarian; 28.2% in the test with T-47D breast; 68.5% with BT-549 breast. The growth with MDA-MB-435 melanoma was 51.2%; with SW-620 colon, 38.1%; with MCF7 breast, 15.6%; in the test on HCT-116 colon it was 5.06% (active); in the test on HCC-2998 colon, 24.5%; with KM12 colon it was 41.5%.

Turning to `Cc1cc(C)n(Cc2cc(C(C)(C)C)cc(C(C)(C)C)c2)c(=O)c1C#N`, the growth was 84% with SR leukemia; 93.7% in the test on RPMI-8226 leukemia; 93.4% in the test on OVCAR-8 ovarian; 83.8% in the test with OVCAR-5 ovarian; 90.4% with OVCAR-4 ovarian; 87% in the test on SK-OV-3 ovarian. The growth with IGROV1 ovarian is 96.8%; in the test on OVCAR-3 ovarian, 106%; with HS 578T breast it was 81.6%; in the test with NCI/ADR-RES ovarian it was 96.7%; with T-47D breast it was 79.3%; in the test on BT-549 breast it was 88.5%. In addition, the growth was 102% in the test on MDA-MB-435 melanoma; 101% in the test on SW-620 colon; 88.4% with MCF7 breast; 79.3% in the test on HCT-116 colon; 116% in the test with HCC-2998 colon; 97.5% in the test with KM12 colon.

Regarding `O=C1CN(c2ccccc2)C(=O)C1C(=O)Nc1ccc(Cl)c(Cl)c1` (centres undefined), the growth in the test on SR leukemia was 1.54% [100 µM] (active); in the test on RPMI-8226 leukemia it was 34.9% [100 µM]; in the test with OVCAR-8 ovarian it was -9.87% [100 µM] (active); in the test on OVCAR-5 ovarian, 36.3% [100 µM]; in the test with OVCAR-4 ovarian, 0.243% [100 µM] (active); with SK-OV-3 ovarian, 20.3% [100 µM]. Moreover, the growth in the test with IGROV1 ovarian was 20.9% [100 µM]; in the test with OVCAR-3 ovarian, 39.3% [100 µM]; with HS 578T breast, 32.8% [100 µM]; with NCI/ADR-RES ovarian it was 21.6% [100 µM]; in the test with T-47D breast, 12.7% [100 µM]; with BT-549 breast, 23.4% [100 µM]. Further, the growth in the test with MDA-MB-435 melanoma is 7.79% [100 µM] (active); in the test with SW-620 colon it was 20.1% [100 µM]; in the test with MCF7 breast, 15.7% [100 µM]; in the test with HCT-116 colon, -19.4% [100 µM] (active); in the test on HCC-2998 colon, 2.18% [100 µM] (active); in the test with KM12 colon, 17.2% [100 µM].

With `Cc1ccc(Cc2cnc(NC(=O)/C=C/c3cccc(C)c3)s2)cc1`, the growth is 13.2% in the test with SR leukemia; 3.37% (active) with RPMI-8226 leukemia; 21% in the test with OVCAR-8 ovarian; 20.9% with OVCAR-5 ovarian; 12.9% in the test on OVCAR-4 ovarian; 15.7% with SK-OV-3 ovarian. Besides, the growth was 18.3% in the test on IGROV1 ovarian; -41.4% (active) in the test on OVCAR-3 ovarian; 6.83% (active) in the test on HS 578T breast; -36.5% (active) with NCI/ADR-RES ovarian; 39.8% with T-47D breast; -5.4% (active) in the test on BT-549 breast. Moreover, the growth is -44.7% (active) with MDA-MB-435 melanoma; 17% in the test on SW-620 colon; 14.6% in the test with MCF7 breast; 2.53% (active) in the test on HCT-116 colon; 12.4% with HCC-2998 colon; 16.1% in the test with KM12 colon.

On to `Cc1nnc2nc(N)[nH]n2c1=O`, for which the growth is 78.9% in the test with SR leukemia; 106% in the test on RPMI-8226 leukemia; 98.8% in the test on OVCAR-8 ovarian; 117% in the test on OVCAR-5 ovarian; 99.4% in the test with OVCAR-4 ovarian; 112% in the test with SK-OV-3 ovarian. Moreover, the growth in the test on IGROV1 ovarian is 103%; in the test on OVCAR-3 ovarian, 104%; in the test with HS 578T breast, 112%; with NCI/ADR-RES ovarian, 99.7%; with T-47D breast, 96.1%; with BT-549 breast it was 99.6%. The growth was 113% in the test with MDA-MB-435 melanoma; 107% in the test with SW-620 colon; 97.9% in the test with MCF7 breast; 101% in the test on HCT-116 colon; 102% in the test on HCC-2998 colon; 96% in the test with KM12 colon.

With `COC(=O)[C@]12CC[C@@H](C(=O)/C=C/c3cccnc3)[C@@H]1[C@H]1CC[C@@H]3[C@@]4(C)C/C(=C/c5cccnc5)C(=O)C(C)(C)[C@@H]4CC[C@@]3(C)[C@]1(C)CC2`, the growth was -14.1% (active) in the test with SR leukemia; -28.7% (active) in the test on RPMI-8226 leukemia; -34.3% (active) with OVCAR-8 ovarian; -62.7% (active) in the test on OVCAR-5 ovarian; -39.2% (active) with OVCAR-4 ovarian; -23.1% (active) with SK-OV-3 ovarian. In addition, the growth in the test on IGROV1 ovarian is -87.9% (active); in the test on OVCAR-3 ovarian, -93.2% (active); in the test on HS 578T breast, -49.1% (active); in the test with NCI/ADR-RES ovarian, -39.4% (active); with T-47D breast, -43.6% (active); in the test on BT-549 breast, -92.1% (active). Further, the growth with MDA-MB-435 melanoma was -69.7% (active); with SW-620 colon, -67.3% (active); in the test on MCF7 breast, -54.2% (active); in the test with HCT-116 colon, -87.4% (active); in the test on HCC-2998 colon, -55.5% (active); in the test with KM12 colon, -75% (active).

Regarding `COc1ccc(C(=O)/C=C/c2cc(-c3cc(OC)c(OC)c(OC)c3)n[nH]2)cc1OC`, the growth in the test on SR leukemia is -15.6% (active); in the test on RPMI-8226 leukemia, -36% (active); in the test with OVCAR-8 ovarian, -4.15% (active); with OVCAR-5 ovarian, 32.9%; in the test on OVCAR-4 ovarian, 13.3%; with SK-OV-3 ovarian it was 51.6%. The growth with IGROV1 ovarian is -5.47% (active); in the test with OVCAR-3 ovarian, -55.3% (active); with HS 578T breast it was 57.1%; in the test with NCI/ADR-RES ovarian, 15%; with T-47D breast it was -2.5% (active); in the test on BT-549 breast, -51.6% (active). Besides, the growth is -71.6% (active) in the test with MDA-MB-435 melanoma; -64% (active) with SW-620 colon; -39.6% (active) in the test with MCF7 breast; -88.7% (active) in the test with HCT-116 colon; -77.2% (active) in the test on HCC-2998 colon; -86.7% (active) in the test on KM12 colon.
